Data published in PubChem BioAssay (Tox21).
Where “and” joins values, the source holds several entries; their conditions need not be identical. Identical values can stand only once. Inconclusive results are not listed. Calls of active or inactive are those of the source. Unless noted, calls follow the shape of the dose curve; as a rule, active = well fitted curve in the direction sought with a large enough effect in the repeat runs; inconclusive = weak or mixed curves; inactive = no such curve, though single readings can be large; an effect the other way counts as inactive or inconclusive.

Experiments:
[1] = molecular target: Thyrotropin receptor (Homo sapiens) (UniProt P16473); assay: qHTS assay to identify small molecule agonists of the thyroid stimulating hormone receptor (TSHR) signaling pathway (AID 1224843; calls by dose curve; also: nearly all actives have a fitted effect of over 45% in size)
Sequence of Thyrotropin receptor (Homo sapiens) (P16473 whole entry, looked up): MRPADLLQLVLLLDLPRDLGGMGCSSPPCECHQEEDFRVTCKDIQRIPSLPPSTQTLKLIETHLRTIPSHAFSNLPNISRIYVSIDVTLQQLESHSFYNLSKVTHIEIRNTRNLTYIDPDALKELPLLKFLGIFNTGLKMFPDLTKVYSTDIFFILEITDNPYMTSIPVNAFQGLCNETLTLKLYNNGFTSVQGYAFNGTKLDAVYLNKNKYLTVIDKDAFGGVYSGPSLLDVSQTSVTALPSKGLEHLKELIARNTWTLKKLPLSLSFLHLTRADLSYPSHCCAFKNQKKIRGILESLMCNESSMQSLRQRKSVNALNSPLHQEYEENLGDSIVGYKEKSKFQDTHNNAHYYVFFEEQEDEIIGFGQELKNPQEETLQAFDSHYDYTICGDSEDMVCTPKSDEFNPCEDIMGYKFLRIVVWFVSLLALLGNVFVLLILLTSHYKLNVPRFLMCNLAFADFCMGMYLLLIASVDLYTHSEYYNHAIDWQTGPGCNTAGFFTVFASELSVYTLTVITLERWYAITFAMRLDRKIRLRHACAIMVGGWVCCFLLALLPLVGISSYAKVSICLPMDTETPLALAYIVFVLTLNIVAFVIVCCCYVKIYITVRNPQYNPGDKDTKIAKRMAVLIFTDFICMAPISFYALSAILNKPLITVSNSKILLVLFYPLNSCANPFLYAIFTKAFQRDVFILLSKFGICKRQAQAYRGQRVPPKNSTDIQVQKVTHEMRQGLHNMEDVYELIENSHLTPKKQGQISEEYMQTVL
How it was run: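 HEK293/TSHR, 800 cells/well; cpd 30 min RT; add cAMP-d2 + anti-cAMP-cryptate, 1 h RT; fluorescence read on plate reader. 15-pt titration, n=3.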

[2] = qHTS assay to identify small molecule agonists of the hypoxia (HIF-1) signaling pathway - cell viability counter screen (AID 1224844; calls by dose curve; also: nearly all actives have a fitted effect of over 50% in size)
How it was run: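 Cytotoxicity was measured in parallel with the HRE-driven beta-lactamase readout: after 17 hrs of compound exposure at 37C, HRE-bla ME-180 cells received CellTiter-Glo and luminescence was recorded 30 min later.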

[3] = qHTS assay to identify small molecule agonists of H2AX (AID 1224845; active = well fitted activation curve with a large enough effect in the signal ratio in the repeat runs, not every such curve was filed as active; the % refers to the signal ratio)
How it was run: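 Wild-type CHO-K1 cells, plated overnight, exposed 3hr at 37C to 15 concentrations (0.76% DMSO final). Lysed, then HTRF anti-pH2AX (S139) cryptate and anti-H2AX-d2 antibodies, 24 hr room temperature; 665/620 nm emission read.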

[4] = qHTS assay to identify small molecule agonists of the hypoxia (HIF-1) signaling pathway (AID 1224846; active = well fitted activation curve with a large enough effect in the signal ratio in the repeat runs, not every such curve was filed as active; the % refers to the signal ratio)
How it was run: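 Compounds from the Tox21 10K library, dissolved in DMSO, are tested for induction of a hypoxia response element–controlled beta-lactamase reporter in ME-180 cells. Exposure lasts 17 hrs at 37C after a 5 hr settling period, followed by CCF4-AM FRET substrate.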

[5] = qHTS assay to identify small molecule agonists of H2AX - cell viability counter screen (AID 1224847; calls by dose curve; also: top concentration of the series differs between compounds; nearly all actives have a fitted effect of over 30% in size)
How it was run: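 After overnight plating of 1000 CHO-K1 cells per well, a 15-concentration compound series was applied for 3 hr at 37C. Luminescence from CellTiter-Glo, read following 30 min at room temperature, reflected cell viability.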

[6] = qHTS RealTime-Glo MT Cell Viability Assay in HepG2 cells - 24 hour (AID 1224867); also: nearly all actives have a fitted effect of over 50% in size
How it was run: (§1)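 Cells + NanoLuc/prosubstrate dispensed (600 cells/well) → 5 h at 37 C/5% CO2 → compounds in DMSO transferred → 40 h incubation at 37 C, luminescence read at 0, 8, 16, 24, 32, 40 h.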

[7] = qHTS RealTime-Glo MT Cell Viability Assay in HEK293 cells - 32 hour (AID 1224868); also: top concentration of the series differs between compounds; nearly all actives have a fitted effect of over 50% in size
How it was run: (§2)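 Tox21 10K qHTS, HEK293, 600 cells/well, RealTime-Glo reagent co-dispensed with cells; 5 h preincubation, compound by pintool, 37 C, luminescence at 0–40 h.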

[8] = A CellTox Green Cytotoxicity Assay to monitor cytotoxicity in HEK293 cells - 0 hour (AID 1224869); also: nearly all actives have a fitted effect of over 50% in size
How it was run: (§3)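 Cells (HEK293, 600/well) and dye reagent are dispensed together. After 5 h at 37 C, 23 nL compound is pinned in. Plates stay at 37 C for 40 h with fluorescence read at 0h, 8h, 16h, 24h, 32h and 40h.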

[9] = qHTS RealTime-Glo MT Cell Viability Assay in HepG2 cells - 40 hour (AID 1224870); also: nearly all actives have a fitted effect of over 50% in size
How it was run: (§4)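 HepG2 cells (600/well) mixed with RealTime-Glo MT reagent, settled 5 h at 37 C/5% CO2 before compound addition. Nonlytic NanoLuc luminescence from viable-cell prosubstrate reduction read repeatedly during 40 h treatment at 37 C.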

[10] = A CellTox Green Cytotoxicity Assay to monitor cytotoxicity in HEK293 cells - 40 hour (AID 1224871); also: nearly all actives have a fitted effect of over 45% in size
How it was run: as §3

[11] = qHTS RealTime-Glo MT Cell Viability Assay in HEK293 cells - 16 hour (AID 1224872)
How it was run: as §2

[12] = qHTS RealTime-Glo MT Cell Viability Assay in HepG2 cells - 8 hour (AID 1224873); also: nearly all actives have a fitted effect of over 55% in size
How it was run: as §4

[13] = qHTS RealTime-Glo MT Cell Viability Assay in HEK293 cells - 40 hour (AID 1224874); settings: RealTime-Glo luminescence; max response: stronger effect = lower value; also: nearly all actives have a fitted effect of over 50% in size
How it was run: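 Real-time viability in HEK293: signal arises when living cells convert a prosubstrate for NanoLuc in the medium, so luminescence tracks viable cell number. Compound (23 nL, DMSO) added 5 h post-seeding; kinetic reads at 0–40 h, 37 C.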

[14] = A CellTox Green Cytotoxicity Assay to monitor cytotoxicity in HEK293 cells - 24 hour (AID 1224875); also: series mostly up to about 77 µM; nearly all actives have a fitted effect of over 45% in size
How it was run: as §3

[15] = A CellTox Green Cytotoxicity Assay to monitor cytotoxicity in HepG2 cells - 16 hour (AID 1224876); also: nearly all actives have a fitted effect of over 45% in size
How it was run: (§5)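 Cells and non-lytic dye reagent are dispensed together (600 HepG2 cells/well) and incubated 5 h before DMSO compound transfer. Kinetic fluorescence is then recorded in the same wells during 40 h at 37 C.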

[16] = qHTS RealTime-Glo MT Cell Viability Assay in HepG2 cells - 32 hour (AID 1224877); also: nearly all actives have a fitted effect of over 55% in size
How it was run: as §1

[17] = A CellTox Green Cytotoxicity Assay to monitor cytotoxicity in HepG2 cells - 24 hour (AID 1224878); also: nearly all actives have a fitted effect of over 45% in size
How it was run: as §5

[18] = A CellTox Green Cytotoxicity Assay to monitor cytotoxicity in HepG2 cells - 40 hour (AID 1224879); also: nearly all actives have a fitted effect of over 40% in size
How it was run: as §5

[19] = qHTS assay to identify small molecule antagonists of the estrogen related receptor (ERR) signaling pathway from Tox21 library (AID 1224848); also: nearly all actives have a fitted effect of over 50% in size
How it was run: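 Compounds dissolved in DMSO are pin-transferred onto ERR reporter cells (2,000 per well) that have settled for 6 h at 37 C. Plates then incubate 18 h at 37 C before ONE-Glo luciferase reagent and a luminescence read 30 min later.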

[20] = qHTS assay to identify small molecule agonists of the estrogen related receptor (ERR) signaling pathway from Tox21 library (AID 1224849; calls by dose curve; also: nearly all actives have a fitted effect of over 15% in size)
How it was run: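 Cells carrying the ERR reporter were plated and allowed to settle for 6 h, exposed to library compounds for 18 h at 37 C, then lysed with ONE-Glo and luminescence measured.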
% is scaled to controls: 0 for no effect and ±100 for the full control effect.

CCCCCCCCCCCCCCCCO
inactive: outcome [1] | outcome [2] | outcome [3] | outcome [4] | outcome [5] | Potency [6] | Potency [7] | outcome [8] | outcome [9] | Potency [10] | Potency [11] | Potency [12] | max response [13] -1.41% | Potency [14] | outcome [15] | outcome [16] | Potency [17] | Potency [18]

CCOCC(=O)O
inactive: outcome [1] | outcome [2] | outcome [3] | outcome [4] | outcome [5] | outcome [19] | outcome [20] | Potency [6] | Potency [7] | outcome [8] | outcome [9] | Potency [10] | Potency [11] | Potency [12] | max response [13] -1.6% and 8.63% | Potency [14] | outcome [15] | outcome [16] | Potency [17] | Potency [18]

Clc1ccccn1
inactive: outcome [1] | outcome [2] | outcome [3] | outcome [4] | outcome [5] | Potency [6] | Potency [7] | outcome [8] | outcome [9] | Potency [10] | Potency [11] | Potency [12] | max response [13] 5.77% and 7.16% | Potency [14] | outcome [15] | outcome [16] | Potency [17] | Potency [18]

O=C(O)c1cc2ccccc2cc1O
inactive: outcome [1] | outcome [2] | outcome [3] | outcome [4] | outcome [5] | outcome [19] | outcome [20] | Potency [6] | Potency [7] | outcome [8] | outcome [9] | Potency [10] | Potency [11] | Potency [12] | max response [13] -2.62% and 6.1% | Potency [14] | outcome [15] | outcome [16] | Potency [17] | Potency [18]

O=C(O)CCCCCCCCC(=O)O
inactive: outcome [1] | outcome [2] | outcome [3] | outcome [4] | outcome [5] | outcome [19] | outcome [20] | Potency [6] | Potency [7] | outcome [8] | outcome [9] | Potency [10] | Potency [11] | Potency [12] | max response [13] 1.05% and 1.59% | Potency [14] | outcome [15] | outcome [16] | Potency [17] | Potency [18]

CCc1ccccc1CC
inactive: outcome [1] | outcome [2] | outcome [3] | outcome [4] | outcome [5] | outcome [19] | outcome [20] | Potency [6] | Potency [7] | outcome [8] | outcome [9] | Potency [10] | activity change, negative = cytotoxicity [11] 1.28% [at 15.8 µM] | Potency [12] | max response [13] 10.8% and 1.1% | Potency [14] | outcome [15] | outcome [16] | Potency [17] | Potency [18]

CCOC(=O)n1ccn(C)c1=S
inactive: outcome [1] | outcome [2] | outcome [3] | outcome [4] | outcome [5] | Potency [6] | Potency [7] | outcome [8] | outcome [9] | Potency [10] | Potency [11] | Potency [12] | max response [13] 1.12% and 2.41% | Potency [14] | outcome [15] | outcome [16] | Potency [17] | Potency [18]

CC(CCl)OP(=O)(OC(C)CCl)OC(C)CCl (stereo not drawn)
inactive: outcome [1] | outcome [2] | outcome [3] | outcome [4] | outcome [5] | outcome [19] | outcome [20] | Potency [6] | Potency [7] | outcome [8] | outcome [9] | Potency [10] | Potency [11] | Potency [12] | max response [13] -21.3% and -15.3% | Potency [14] | outcome [15] | outcome [16] | Potency [17] | Potency [18]

CN(C)c1ccc(O)c2c1C[C@H]1C[C@H]3[C@H](N(C)C)C(=O)C(C(N)=O)=C(O)[C@@]3(O)C(=O)C1=C2O
inactive: outcome [1] | outcome [2] | outcome [3] | outcome [4] | outcome [5] | Potency [6] | Potency [7] | outcome [8] | outcome [9] | Potency [10] | Potency [11] | Potency [12] | max response [13] -2.64% and -1.12% | Potency [14] | outcome [15] | outcome [16] | Potency [17] | Potency [18]

CCNc1cccc(C)c1
inactive: outcome [1] | outcome [2] | outcome [3] | outcome [4] | outcome [5] | outcome [19] | outcome [20] | Potency [6] | Potency [7] | outcome [8] | outcome [9] | Potency [10] | Potency [11] | Potency [12] | max response [13] -1.66% and 8.48% | Potency [14] | outcome [15] | outcome [16] | Potency [17] | Potency [18]

CCCOC(=O)c1ccccc1
inactive: outcome [1] | outcome [2] | outcome [3] | outcome [4] | outcome [5] | outcome [19] | outcome [20] | Potency [6] | Potency [7] | outcome [8] | outcome [9] | Potency [10] | Potency [11] | Potency [12] | max response [13] 4.73% and -2.32% | Potency [14] | outcome [15] | outcome [16] | Potency [17] | Potency [18]

C=CCCCCCCCCC(=O)O
inactive: outcome [1] | outcome [2] | outcome [3] | outcome [4] | outcome [5] | Potency [6] | Potency [7] | outcome [8] | outcome [9] | Potency [10] | Potency [11] | Potency [12] | max response [13] 12.5% and 0.601% | Potency [14] | outcome [15] | outcome [16] | Potency [17] | Potency [18]

CC(C)CCCCCCCOC(=O)CCCCC(=O)OCCCCCCCC(C)C
inactive: outcome [1] | outcome [2] | outcome [3] | outcome [4] | outcome [5] | Potency [6] | Potency [7] | outcome [8] | outcome [9] | Potency [10] | Potency [11] | Potency [12] | max response [13] -6.27% and 3.22% | Potency [14] | outcome [15] | outcome [16] | Potency [17] | Potency [18]
